Only some compounds are listed: those with a hit (about 12% of all), similar ones and a draw of the others.
Sfp_inh = blocks B. subtilis Sfp PPTase activity; Biochemical Sfp PPTase activity, qHTS; 310,000 compounds, 3.5% hits; Potency, µM, most hits filed as inhibitors; Q9F4F7; AID 1490;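 note: the enzyme is Sfp with the accession as filed and its product quenches rhodamine fluorescence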
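Compounds were incubated with enzyme (final 15 nM) for 15 min at room temperature before substrate addition started the reaction. Fluorescence at 525 nm excitation, 598 nm emission was recorded immediately and after 30 minutes.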
BAZ2B_block = blocks human BAZ2B; AlphaScreen BAZ2B-H3K14Ac peptide displacement; 360,000 compounds, 4.4% hits; Potency, µM (titrated, usually from 114 µM), hits mostly inhibitors; note: nearly all actives have a fitted effect of over 60% in size
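BAZ2B (50 nM) with biotin-H3(5-23)K14Ac peptide (50 nM) in PBS pH 7.4, 0.01% Tween-20, preformed 30 min, then compound 30 min at room temperature; top concentration 110uM. AlphaScreen streptavidin donor/nickel chelate acceptor beads (10 ug/mL final), 20 min dark, signal read.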
JMJD2A_Tudor_inh = JMJD2A Tudor domain (human) inhibition. O75164. AlphaScreen JMJD2A-Tudor / H3K4me3 peptide binding. Potency, µM (highest dose often 114 µM), usual class: inhibitors. 390,000 compounds, 4.4% hits; note: nearly all actives have a fitted effect of over 50% in size
HP1b_chromo_inh = inhibitors of HP1-beta chromodomain binding to methylated histone tails. AlphaScreen HP1-beta / biotin-H3K9me3 peptide binding. Potency, µM (series often up to 114 µM), hits mostly inhibitors. 390,000 compounds, 0.56% hits. P83916. AID 540317; note: nearly all actives have a fitted effect of over 70% in size
Target sequence (P83916 whole entry, looked up): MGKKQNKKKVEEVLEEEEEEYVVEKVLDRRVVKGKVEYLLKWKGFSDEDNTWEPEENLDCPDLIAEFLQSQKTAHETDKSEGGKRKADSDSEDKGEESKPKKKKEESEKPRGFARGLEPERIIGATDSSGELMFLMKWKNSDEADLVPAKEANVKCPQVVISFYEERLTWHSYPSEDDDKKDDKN
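HP1-beta protein (50 nM final) preincubated 30 min at room temperature with biotinylated H3(1-18)K9me3 peptide (50 nM) in PBS pH 7.4, 0.01% Tween-20, then compound added for 30 min. AlphaScreen streptavidin donor/nickel chelate acceptor beads (10 ug/mL final), 30 min dark, luminescence read.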
G9a_inh-1 = G9a (human) methyltransferase inhibition | 350,000 compounds, 8.8% hits | Q96KQ7 | G9a H3K9 monomethylation, AlphaScreen, 2 h | AID 504332 | Potency, µM (doses to about 102 µM), hits mostly inhibitors; note: nearly all actives have a fitted effect of over 75% in size
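Compounds were preincubated with 20 nM G9a for 15 min, after which biotinylated H3K9 peptide (500 nM) and SAM (20 uM) started a 2 h room-temperature reaction. Monomethylated product was quantified by antibody-based AlphaScreen chemiluminescence.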
L3MBTL1_block = L3MBTL1 (human) inhibition; AID 485360; 230,000 compounds, 0.66% hits; AlphaScreen L3MBTL1–H3K9me1 peptide binding; Potency, µM (highest dose often 57.1 µM), most hits filed as inhibitors; note: nearly all actives have a fitted effect of over 60% in size
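Read-out is AlphaScreen signal from streptavidin donor and nickel chelate acceptor beads (10 ug/mL final each) bridging L3MBTL1 (50 nM) and biotinylated K9-monomethylated H3(1-15) peptide (75 nM), after 30 min compound exposure at room temperature.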
G9a_inh-2 = inhibits human G9a histone lysine methyltransferase, hit confirmation. shares compounds with JMJD2A_Tudor_inh. G9a H3K9 monomethylation, AlphaScreen, 2 h. Potency, µM, actives largely listed as inhibitors. 370 compounds, 89% hits. AID 588344; note: nearly all actives have a fitted effect of over 65% in size
A number is an active result; i = inactive; ? = inconclusive; nt = no result shown; [ ] = another dose, or the depositor's remark. Calls come from the whole dose curve; as a rule, active = well fitted curve in the direction sought with a large enough effect; inconclusive = small, poorly fitted or top-dose-only effect, or another doubt; inactive = no such curve, though single readings can be large; an effect the other way counts as inactive or inconclusive.

SMILES Sfp_inh BAZ2B_block JMJD2A_Tudor_inh HP1b_chromo_inh G9a_inh-1 L3MBTL1_block G9a_inh-2
CCOC(=O)N1CCc2c(sc(NCc3cccs3)c2C(=O)Nc2cc(Cl)ccc2OC)C1 nt i ? i 1.1µM nt 2.3
Cc1ccc(C(C)(C)C)cc1S(=O)(=O)N1CCC(C(=O)N2CCN(c3ccc(O)cc3)CC2)CC1 nt i i ? 0.79µM i 1.4
CC(C)=CCOc1ccc2ccc(=O)oc2c1 i i i i i[12.7_µM] i nt
Cc1ccc(NC(=O)c2c(C)oc3ncn(CC(C)C)c(=O)c23)nc1 nt i i i i nt nt
O=C(/C=C/c1ccccc1)Nc1ccc(N2CCCCC2)cc1 i i i i 2.8µM i 2.2
NCCOc1ccccc1OCCN i i i i i i nt
CC(C)(C)C(=O)Nc1ccc(N2CCCC2)cc1 i ? i i ? i 2.5
C/C(=N\NS(=O)(=O)c1ccc(Cl)c([N+](=O)[O-])c1)c1cc2ccccc2o1 i ? ? i ? nt nt
